Screening data: PubChem BioAssay, National Center for Advancing Translational Sciences (NCATS)
In the library only some 19% were active in any assay of this set; here they are far more common.
KB-3-1 tox: kills parental KB-3-1 adenocarcinoma cells. Potency, µM (highest dose often 46.1 µM), most hits filed as cytotoxic. KB-3-1 viability, CellTiter-Glo ATP luminescence, 72 h. 1.4% of 400,000 active. AID 1347075; also: nearly all actives have a fitted effect of over 60% in size
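Using CellTiter-Glo luminescence, growth of non-resistant KB-3-1 adenocarcinoma cells is assessed 72 h after pin-tool compound addition at 37 °C. Normalized responses across the concentration series yield fitted curves.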
TDP1 cell noCPT: qHTS for Inhibitors of human tyrosyl-DNA phosphodiesterase 1 (TDP1): qHTS in cells in absence of CPT; DT40 Tdp1-/- hTDP1 cells, no CPT, ATP luminescence, 48 h; Potency, µM (highest dose often 46.2 µM), inactives show top-dose activity change, negative = growth inhibition, most hits filed as inhibitors; 15% of 420,000 active; also: nearly all actives have a fitted effect of over 55% in size
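Seeded 400 DT40-hTDP1 cells/well (vehicle DMSO, no 20 nM CPT); pinned compounds; ≥48 hr at 37 °C; CellTiter-Glo luminescence as viability measure.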
HT1080-NT tox: kills 2HG-producing HT-1080-NT fibrosarcoma cells; HT-1080-NT fibrosarcoma viability, CellTiter-Glo ATP luminescence, 48 h; Potency, µM (top dose mostly 46.1 µM), for the others: at the highest dose activity, negative = less viability, most hits filed as cytotoxic; 1.6% of 360,000 active;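 also: NT is the 2HG producing partner of a matched IDH1 knockdown line; 0% = DMSO-treated cells and -100% = media-only wells without cells; nearly all actives have a fitted effect of over 55% in size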
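HT-1080-NT fibrosarcoma cells (2HG-overproducing), 750 cells/well in RPMI with 5% FBS, dosed after 2 h and incubated 48 h at 37C. CellTiter-Glo luminescence normalized to DMSO and no-cell wells; concentration-response curves fitted and classed.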
KB-V1 MDR tox: KB-V1 MDR subline cytotoxicity; Potency, µM (series often up to 46.1 µM), usual class: cytotoxic; 3.4% of 400,000 active; KB-V1 MDR cells viability, CellTiter-Glo, 72 h; also: nearly all actives have a fitted effect of over 60% in size
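qHTS viability screen in drug-selected KB-V1 MDR cells: 72 h compound treatment at 37 degrees C, ATP luminescence end point.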
TDP1 cell CPT: DT40-hTDP1 cell growth loss with CPT. chicken DT40 Tdp1-/-;hTDP1 cells + 20 nM CPT, ATP luminescence, 48 h. Potency, µM (top dose mostly 46.2 µM), inactives show at the highest dose activity change, negative = growth inhibition, most hits filed as inhibitors. 12% of 420,000 active. AID 686979; also: nearly all actives have a fitted effect of over 55% in size
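Chicken DT40 Tdp1-/- cells complemented with human TDP1, 400 cells/well, exposed to compounds plus 20 nM camptothecin for at least 48 h at 37 C; viability read as ATP content by CellTiter-Glo luminescence.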
HT1080 IDH1KD tx: HT-1080 IDH1 knockdown cell toxicity (counter line) | HT-1080 IDH1 knockdown viability, ATP luminescence, 48 h | Potency, µM (doses to about 46.1 µM), for the others: at the top dose activity, negative = toxicity, actives largely listed as cytotoxic | 2% of 360,000 active | AID 686971;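 also: 0% = DMSO wells and -100% = cell-free medium wells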
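HT-1080-IDH1KD cells (IDH1 knocked down), 750/well in RPMI with 5% FBS, treated with compound 48 h at 37 degrees C. Viability by CellTiter-Glo luminescence, normalised to DMSO and no-cell wells; concentration-response curves classed.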
Starred values were filed as active, the others as inactive; i = inactive; ? = inconclusive; . = no result shown; [ ] = another dose, or the depositor's remark. Calls follow the shape of the dose curve; as a rule, active = well fitted curve in the direction sought with a large enough effect; inconclusive = small, poorly fitted or top-dose-only effect, or another doubt; inactive = no such curve, though single readings can be large; an effect the other way counts as inactive or inconclusive. Unless noted, % is scaled to controls: 0 for no effect and ±100 for the full control effect; potency is read from the fitted curve at half-maximal effect.

SMILES	KB-3-1 tox	TDP1 cell noCPT	HT1080-NT tox	KB-V1 MDR tox	TDP1 cell CPT	HT1080 IDH1KD tx
CCC(Cc1ccccc1)NC(=O)c1oc(=O)c2ccccc2c1-c1ccccc1 (stereo not given)	i	?	.	i	?	.
CCS(=O)(=O)N1CC(=O)N(c2ccccc2C)C(C)(C(=O)NC2CCCCC2)C1 (stereo not given)	i	-0.4%	.	i	-1.9%	.
Cc1ccc(NC(=O)c2cc(-c3ccccc3O)n[nH]2)cc1Cl	i	-0.2%	20.4%	?	6.9%	16.4%
Cc1cc(C)cc(OCC(=O)Nc2cnn(CCCC(=O)O)c2)c1	i	10.9%	2.5%	i	10.8%	14.2%
CCOC(=O)c1ccccc1NC(=O)Cn1c(=O)n(Cc2ccc(C(=O)NCc3ccc4c(c3)OCO4)cc2)c(=O)c2ccccc21	i	-6.2%	.	?	-11.5%	.
COc1ccc(CNS(=O)(=O)c2ccc(-c3ccc(=O)[nH]n3)s2)cc1OC	i	10.2%	-0.3%	i	?	-1.6%
CC(=O)Nc1cccc(C(=O)NCc2ccc3c(c2)CCN3C(=O)c2ccc(F)cc2)c1	i	16.4µM*	.	i	20.6µM*	.
CC1CCc2onc(C(=O)O)c2C1 (stereo not given)	i	1.0%	2.2%	i	4.5%	10.5%
CN(C)S(=O)(=O)c1ccc(Cl)c(NC(=O)c2ccncc2)c1	?	-17.3%	6.8%	i	-27.8%	2.8%
O=C(Cc1ccccc1)N1CCCC(c2nc(-c3ccc(S(=O)(=O)N4CCCC4)cc3)no2)C1 (stereo not given)	i	?	-6.8%	9.2µM*	?	6.0%
CCOc1ccccc1CNC(=O)C1CCN(S(=O)(=O)c2ccc3c(ccn3C)c2)CC1	i	?	.	i	?	.
CCOc1cc(-c2ccc(OC(=O)c3ccc(C)cc3)c(OC)c2)cc(=O)c2c(C)oc(C)c12	.	5.17µM*	.	.	5.8µM*	.
Cn1c(=O)c2c(SCC(=O)N3CCN(c4ccccc4)CC3)nc(C3CC3)nc2n(C)c1=O	i	7.31µM*	-1.4%	i	13µM*	-0.1%
O=C(Nc1ccccc1)c1cccc(NC(=O)c2ccco2)c1	i	-27.9%	-9.6%	?	9.1%	1.9%
COc1ccc(C(=O)NCc2ccc3c(c2)OCO3)cc1S(=O)(=O)N(C)Cc1ccccc1	i	?	-8.7%	9.2µM*	-8.0%	-10.0%
COC(=O)[C@@]1(Cc2ccc(OC)cc2)[C@H]2c3cc(C(=O)N(C)C)n(Cc4ccc(OC(F)(F)F)cc4)c3C[C@H]2CN1C(=O)c1ccccc1	?	20.6µM*	-18.5%	?	20.6µM*	-22.1%
Cc1ccc(-c2csc(NC(=O)c3ccc4c(=O)n5c(nc4c3)CCCCC5)n2)cc1	i	13µM*	11.5%	10.3µM*	10.3µM*	2.7%
CCCNc1nc(N2CCCC2)nc(N2CCCC2)n1	i	13µM*	?	?	?	?
CCCNc1c(N)n(-c2ccccc2)c(=O)[nH]c1=O	i	16.4µM*	10.7%	i	?	0.8%
CN1CCc2c(OCc3ccc(F)cc3)cccc2C1=O	i	?	-4.7%	?	-20.9%	-12.9%
Cc1ccc(Cc2c(-c3cccc(Br)c3)nc3ccc(Cl)cn23)cc1	i	18.4µM*	0.4%	i	?	-3.8%
COc1cccc(CN2CCC(n3nccc3NC(=O)CCCc3ccccc3)CC2)c1	i	?	?	i	?	-16.7%
C/C(=N\NC(=S)NC(C)C)c1cccc([N+](=O)[O-])c1	i	0.92µM*	9.6%	?	0.92µM*	4.6%
COC(=O)c1c(NC(=O)/C=C/c2ccc3c(c2)OCO3)sc(C)c1C	i	-15.4%	-17.7%	i	-6.7%	-3.0%
CC[C@@H](C)[C@H](N)C(=O)NC[C@H]1O[C@@H](n2cnc3c(N)ncnc32)[C@H](O)[C@@H]1O	i	-6.6%	-2.0%	?	14.8%	1.0%
SMILES	KB-3-1 tox	TDP1 cell noCPT	HT1080-NT tox	KB-V1 MDR tox	TDP1 cell CPT	HT1080 IDH1KD tx
CCOC(=O)c1[nH]c2ccc(OCC)cc2c1NC(=O)CN1CCN(c2ccccn2)CC1	i	16.4µM*	-3.2%	i	?	-7.2%
COc1cccc(C(=O)NCc2nnc(SCC(=O)Nc3nccs3)n2-c2ccccc2)c1	i	-17.6%	0.0%	i	-21.2%	9.5%
O=c1c(Cl)c(NCCO)ncn1-c1ccccc1	i	-3.5%	2.1%	i	7.1%	12.1%
C=C(C)COc1ccc(-c2[nH]ncc2Oc2ccc(OC)cc2)c(O)c1	?	?	?	i	?	?
COc1ccc(NC(=O)Cc2c(C(=O)O)[nH]c3ccccc23)cc1OC	i	-0.6%	.	i	2.4%	.
Cc1cc(NC(=O)CSc2nnc(-c3ccccc3Cl)o2)no1	i	-9.0%	-29.8%	i	-11.5%	0.1%
CCc1ccc(C2N3CC4(C)CN2CC(c2ccccc2)(C3)C4=O)cc1 (stereo not given)	i	?	.	?	?	.
CCOC(=O)c1c(NC(=O)C2C3C=CC(C3)C2C(=O)O)sc2c1CCCC2 (stereo not given)	i	?	-16.9%	i	?	-18.6%
Cn1c(=O)n(C)c2cc(N3CCOCC3)c(NS(=O)(=O)c3ccc(Br)cc3)cc21	i	?	.	i	14.6µM*	.
COc1ccc(CNc2oc(COc3ccccc3)nc2C#N)cc1	i	?	-13.4%	18.4µM*	?	-19.9%
CC(C)OCCCNC(=O)c1ccc(-n2c(-c3ccccc3)cc3c2CCCC3)cc1	.	16.4µM*	.	.	?	.
COc1ccc2cc(C(=O)N3CCN(c4ccccc4OC)CC3)[nH]c2c1	i	-28.3%	-6.5%	i	?	-1.9%
O=C(c1cccc(S(=O)(=O)Nc2ccccc2Cl)c1)N1CCCCCC1	i	-16.4%	-4.0%	18.4µM*	-14.4%	2.7%
Cc1ccc(S(=O)(=O)N(CC(=O)N(C(C)C)C(C)C)C(=O)N2CCN(C)CC2)cc1	i	9.1%	7.9%	i	9.2%	20.4%
O=C(Nc1ccc(N2CCN(C(=O)c3ccco3)CC2)cc1)c1cc(Br)ccc1Cl	?	?	?	2.06µM*	?	?
